Data reported in the supplement of paper PMC3334620.
The full ranking holds about 33,000 sequences; the median of “E-score (-0.5 to 0.5)” is about -0.0059, and the highest 2% start at about 0.26. Only a selection was taken, and the highest values are over-represented in it overall.

target: T1, Cin5 (UniProt P40917); experiment: PBM E-score (8-mer binding enrichment) (E-score (-0.5 to 0.5)); higher = stronger / more preferred TF binding; conditions: protein concentration: 100 nM; construct: GST-full length
T1 sequence: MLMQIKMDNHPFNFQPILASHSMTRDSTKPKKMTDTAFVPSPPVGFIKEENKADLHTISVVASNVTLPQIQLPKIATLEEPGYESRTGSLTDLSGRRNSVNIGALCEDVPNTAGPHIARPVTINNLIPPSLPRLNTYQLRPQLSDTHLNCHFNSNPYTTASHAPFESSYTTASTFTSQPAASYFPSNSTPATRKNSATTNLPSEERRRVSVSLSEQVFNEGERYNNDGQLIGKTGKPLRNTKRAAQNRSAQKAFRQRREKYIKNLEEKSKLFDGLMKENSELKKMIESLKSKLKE
Description: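 Universal 'all 10-mer' protein binding microarrays (Agilent AMADID 015681) probed with GST-tagged S. cerevisiae TFs (full-length or DBD) made by in vitro transcription/translation (PURExpress), about 100-200 nM. Bound TF was detected with fluorescent anti-GST. Each ungapped 8-mer (which stands for itself and its reverse complement) is scored by the PBM enrichment score (E-score), a modified Wilcoxon-Mann-Whitney statistic from -0.5 to +0.5, computed with the Universal PBM Analysis Suite. Scale: above 0.35 generally sequence-specific binding.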

Row | Sequence | PBM E-score
1 | AAAAGCCC | -0.0247
2 | GAGTCGAC | 0.063
3 | ATTATGCG | 0.338
4 | AATTATGA | 0.257
5 | GGCTCCAA | -0.169
6 | ATAGTAAA | 0.198
7 | CGGGGAAG | -0.0981
8 | AATGGGGA | 0.0144
9 | GTTATTAA | 0.214
10 | CCAATATA | 0.0434
11 | AGATACAT | 0.171
12 | CATAATTA | 0.308
13 | ACTCCCGC | -0.0164
14 | CGATGGCA | -0.0471
15 | ACAATAAT | 0.267
16 | CATAATTC | 0.138
17 | TAAAGGGA | -0.115
18 | GTGCCAGA | -0.293
19 | ATTAACAC | 0.271
20 | GTACGTAA | 0.397
21 | AATTAGAC | 0.0847
22 | GGGAAATA | 0.0795

Row | Sequence | PBM E-score
23 | ACGATTAC | 0.295
24 | CCTAGGTA | -0.0942
25 | AGAAGATA | 0.188
26 | AATATAGT | 0.315
27 | CGTACATA | 0.191
28 | ATAGATTA | 0.302
29 | AATATGAC | 0.163
30 | AGATATAG | 0.149
31 | GATAGTAA | 0.195
32 | TTAATCAA | 0.166
33 | ATAAATTG | 0.272
34 | ATTTCTCC | 0.0831
35 | CCTCGCAC | -0.0617
36 | AAATATGA | 0.245
37 | ATTATTGA | 0.111
38 | CTATTGTA | 0.13
39 | AAGCAATC | 0.165
40 | ATATTCCG | 0.179
41 | AATAATTG | 0.0887
42 | AGATTCTC | 0.0336
43 | TATATCAA | 0.196
44 | CCGTAATC | 0.329

Row | Sequence | PBM E-score
45 | TATAGTCA | 0.0921
46 | AATAATGC | 0.145
47 | ACCCACCC | 0.323
48 | GGTAATCA | 0.289
49 | ACTATAGG | -0.0568
50 | AAAGCAGA | 0.178
51 | GGAACAAC | 0.0525
52 | CCCCGGGA | 0.0124
53 | TAATTATA | 0.351
54 | CTTAGCTA | 0.151
55 | ACTGCCAC | -0.012
56 | ACCACCTG | -0.0268
57 | TATAATGA | 0.21
58 | CATGATGA | 0.173
59 | GATATGTA | 0.189
60 | GTAAGTAA | 0.24
61 | ATGAATAA | 0.142
62 | TATCATAA | 0.272
63 | CCGGAACA | 0.145
64 | CTGGGTTA | -0.0908
65 | GCAGGAGC | -0.285
66 | CTTAGTAA | 0.392

Row | Sequence | PBM E-score
67 | CAACACTC | 0.105
68 | ACCCATTG | -0.0482
69 | ATAAAGTC | 0.113
70 | AGGGAGAC | -0.0805
71 | GCAATGCA | -0.053
72 | AGTATAAA | 0.282
73 | GCTATTAC | 0.0669
74 | CAATCTCG | 0.0199
75 | GGAAGCGA | 0.0828
76 | ATGTTGTG | 0.151
77 | GCTTACCC | 0.00966
78 | CTTATTGA | 0.125
79 | AATCATAT | 0.193
80 | TCGAAGAA | 0.014
81 | AAATTAGG | 0.102
82 | ACGGAGAG | 0.00731
83 | CCCTCAGG | -0.164
84 | CGGCTTAC | 0.358
85 | CGGGGCAC | -0.242
86 | CTTTATGC | -0.0141
87 | AAAAGACT | -0.205
